Assay [1] concerns the target Lysosomal acid glucosylceramidase (Homo sapiens) (UniProt P04062). Nature of the assay: Glucocerebrosidase-p2 (AID 348; in the data active means potency below about 10 µM; further: potency means the concentration at half of the fitted maximal effect). The note with it: purified GBA, blue fluorogenic substrate, 40 min. The procedure, abridged:
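Compounds titrated from 0.6 nM upwards against 0.2 nM enzyme in pH 5.9 citric acid/KH2PO4, taurocholate, tween-20; blue fluorogenic substrate 80 uM, 40 min room temperature, stopped and read Ex 365/Em 440 for AC50.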

A short description of assay [2]: AP1 Signaling Pathway (AID 357). Further: on the % scale 0 is the no-effect control and ±100 the full control effect. The note with it: ME-180 AP-1-bla reporter, EGF-induced, beta-lactamase ratio, 5 h; at 7.69 µM (top of the series) unless noted. The procedure, abridged:
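Beta-lactamase reporter under AP-1 response element, ME-180 background. Stimulus: EC50 EGF. Compound exposure 5 h, 37 °C. Detection: CCF4, 2.5 h RT, 460/530 nm. Values: AC50 from titration.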

The nature of assay [3]: NFAT Signaling Pathway (AID 444).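 Further: carbachol stimulus at about its EC50 of 1 µM final; on the % scale 0 is the no-effect control and ±100 the full control effect.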 As to conditions: Jurkat NFAT-bla M1, carbachol, beta-lactamase ratio, 5 h; at 7.69 µM (top of the series) unless noted. The method in brief:
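Read-out: CCF4 FRET ratio (460 nm/530 nm) after 1 h RT dye loading, used for %activity and AC50 from titration series. Cells: Jurkat NFAT-β-lactamase/M1 line, treated with compound plus 1 uM carbachol for 5 h, 37 °C.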

Assay [4] is described as follows: Stat Signaling Pathway (AID 446).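 Further: ME-180 cervical cancer cells given 40 pM IL-6 alongside compound; SIE-controlled beta-lactamase reporter measured as 460/530 nm FRET emission ratio; on the % scale 0 is the no-effect control and ±100 the full control effect.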 As to conditions: ME-180 SIE beta-lactamase reporter, IL-6 stimulated, 5 h; at 7.69 µM (top of the series) unless noted. The method in brief: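 ME-180 cells carrying a SIE-driven beta-lactamase reporter are stimulated with 40 pM IL-6 for 5 h at 37C in the presence of compound. The 460/530 nm FRET substrate ratio is read after 2.5 h at RT. Data are normalised to 300 pM IL-6 and to 125 nM JAK inhibitor controls.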

The target of assay [5] is Glucocorticoid receptor (Homo sapiens) (UniProt P04150). Kind of assay: GR-EFC Redistribution (AID 451; calls by dose curve; further: potency means the concentration at half of the fitted maximal effect). The note with it: CHO-K1 GR-EFC translocation, beta-gal luminescence, 2 h. The procedure, abridged:
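Translocation of GR-ED fusion to nuclear EA restores b-gal, read by luminescence after 1 h room-temperature detection. Engineered CHO-K1 biosensor cells, 1,000/well, exposed 2 h at 37 C to titrations up to 46 uM final.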

The target in assay [6] is Mitogen-activated protein kinase 10 (Mus musculus) (UniProt Q61831). Kind of assay: JNK3 AlphaScreen Assay (AID 530).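 Further: kinase came from lysate of stimulated human HepG2 cells; signal reports phosphorylation of biotinylated GST-cJun 1-79 at Ser73 with 10 µM ATP; on the % scale 0 is the no-effect control and ±100 the full control effect.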 As to conditions: JNK3 lysate, c-Jun phosphorylation; series mostly up to 57.1 µM. The procedure, abridged: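 Compound titrations were preincubated 15 minutes at room temperature with substrate, antibody and pre-activated JNK3-containing HepG2 lysate. Reactions were started with 10 uM ATP and stopped with EDTA-containing bead buffer for AlphaScreen detection.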
Background: Bead proximity is the source of the signal in Alpha formats.

Assay [7] concerns the target 3',5'-cyclic-AMP phosphodiesterase 4B (Homo sapiens) (UniProt Q07343). Nature of the assay: qHTS Assay for Inhibitors of PDE-IV (AID 607; active means well fitted activation curve with a large enough effect in the main read-out, with a control signal flat, not every such curve was filed as active; further: % of control where 0% means no effect). As to conditions: HEK293 ACTOne CNG channel cells, membrane potential fluorescence; series mostly up to 22.9 µM. The procedure, abridged:
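HEK293 ACTOne cells with CNG channel (1000/well), endogenous PDE4; membrane potential dye, compounds up to 22.9 uM final. Fluorescence Ex 535/Em 590; RO 20-1724 (100 uM final) as reference.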

A short description of assay [8]: qHTS Assay for Lipid Storage Modulators (AID 1519; calls by dose curve). As to conditions: Drosophila S3 cells, BODIPY lipid droplet/cell ratio, laser cytometry, cells loaded with oleic acid; for activity change, negative = inhibition: at 57.5 µM (top of the series). The procedure, abridged:
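Cells seeded at 5,000 per well were treated with compounds over a concentration series and loaded with oleic acid (400 uM, as added). Lipid droplet fluorescence (488 nm excitation, 500-530 nm channel) was read by laser-scanning cytometry and normalized to 20 uM Triacsin C.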
(In general: In qHTS, concentration-response curves come from the screen itself.)

Assay [9] is described as follows: Primary qHTS for small molecule stabilizers of the endoplasmic reticulum resident proteome: Secreted ER Calcium Modulated Protein (SERCaMP) assay (AID 1508630; active means well fitted curve in the direction sought with a large enough effect; an effect the other way counts as inactive or inconclusive; further: on the % scale 0 is the no-effect control and ±100 the full control effect). The note with it: SH-SY5Y GLuc-SERCaMP (Gaussia luciferase released on ER calcium loss) secretion, thapsigargin, luminescence; series mostly up to 38.4 µM. The procedure, abridged:
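GLuc-SERCaMP-expressing SH-SY5Y cells, pretreated 16 h with compound, are challenged with thapsigargin to empty ER calcium stores; after 4 h, coelenterazine is added directly to the medium and luminescence is imaged.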

The target in assay [10] is Cytochrome P450 3A4 (Homo sapiens) (UniProt P08684). Kind of assay: qHTS Assay for Inhibitors and Substrates of Cytochrome P450 3A4 (AID 884; active means well fitted curve in the direction sought with a large enough effect; an effect the other way counts as inactive or inconclusive; further: nearly all actives have a fitted effect of over 50% in size; further: potency means the concentration at half of the fitted maximal effect). The note with it: recombinant CYP3A4, Luciferin-PPXE luminescence; series mostly up to 57.1 µM. The procedure, abridged: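 20 nM human CYP3A4 with 25 uM Luciferin-PPXE (at KM) in 200 mM KPO4, preincubated 10 min with compound; NADPH regeneration started a 60 min RT reaction. Luciferin detected by luminescence, normalized to 57 uM ketoconazole as full inhibition.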

Assay [11] shares this target. Kind of assay: qHTS Assay for Activators of Cytochrome P450 3A4 (AID 885; active means well fitted curve in the direction sought with a large enough effect; an effect the other way counts as inactive or inconclusive; further: nearly all actives have a fitted effect of over 65% in size; further: potency means the concentration at half of the fitted maximal effect). As to conditions: recombinant CYP3A4, Luciferin-PPXE luminescence, 60 min; series mostly up to 57.1 µM. The procedure, abridged:
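Human CYP3A4 (20 nM) with Luciferin-PPXE at 25 uM (its KM) in 200 mM KPO4; 10 min compound preincubation, then NADPH regeneration and 60 min reaction at RT. Luciferin read by luminescence; normalized to 57 uM ketoconazole full inhibition.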

Assay [12] in a line: qHTS Assay for Identification of Small Molecule Agonists for Hypoxia Response Element Signaling Pathway (AID 914; active means well fitted activation curve with a large enough effect in the signal ratio, with a control signal flat, not every such curve was filed as active; the % refers to the signal ratio; further: % of control where 0% means no effect). The note with it: ME-180 (cervical carcinoma) HRE-bla reporter, beta-lactamase ratio, CoCl2, 17 h; activation: stronger effect = higher value. The procedure, abridged: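 Compounds in a titration series were added to ME-180 reporter cells alongside an EC50 level of CoCl2. After 17 hours, beta-lactamase activity was read as the 460nm/530nm emission ratio of CCF4, giving AC50 values.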

Setting [13] is: measured here: cell count channel max response.
The mark [14] stands for this setting: measured here: lipid channel max response.

Results filed as inconclusive are left out. Calls of active or inactive are those of the source. Unless noted, the call rests on the fitted dose curve; in most records, active means well fitted curve in either direction with a large enough effect (not every such curve was filed as active); inconclusive means small, poorly fitted or top-dose-only effect, or another doubt; inactive means flat fitted curve, though single readings scatter.

Cytochrome P450 3A4 (Homo sapiens), sequence (P08684 whole entry, looked up): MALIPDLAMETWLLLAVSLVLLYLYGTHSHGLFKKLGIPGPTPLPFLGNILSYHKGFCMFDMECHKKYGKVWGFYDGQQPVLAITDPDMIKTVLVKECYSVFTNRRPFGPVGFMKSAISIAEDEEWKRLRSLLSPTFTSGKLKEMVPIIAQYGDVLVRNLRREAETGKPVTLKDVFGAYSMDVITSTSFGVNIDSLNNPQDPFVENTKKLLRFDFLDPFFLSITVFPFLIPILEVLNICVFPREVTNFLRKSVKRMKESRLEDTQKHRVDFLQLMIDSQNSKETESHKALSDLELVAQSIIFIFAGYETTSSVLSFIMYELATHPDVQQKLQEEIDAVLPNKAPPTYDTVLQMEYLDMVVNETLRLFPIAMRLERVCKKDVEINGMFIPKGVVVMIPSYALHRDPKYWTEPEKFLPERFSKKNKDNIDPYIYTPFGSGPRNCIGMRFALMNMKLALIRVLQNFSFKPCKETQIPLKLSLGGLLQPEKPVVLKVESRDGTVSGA
Glucocorticoid receptor (Homo sapiens), sequence (P04150 whole entry, looked up, the tested form may be a part): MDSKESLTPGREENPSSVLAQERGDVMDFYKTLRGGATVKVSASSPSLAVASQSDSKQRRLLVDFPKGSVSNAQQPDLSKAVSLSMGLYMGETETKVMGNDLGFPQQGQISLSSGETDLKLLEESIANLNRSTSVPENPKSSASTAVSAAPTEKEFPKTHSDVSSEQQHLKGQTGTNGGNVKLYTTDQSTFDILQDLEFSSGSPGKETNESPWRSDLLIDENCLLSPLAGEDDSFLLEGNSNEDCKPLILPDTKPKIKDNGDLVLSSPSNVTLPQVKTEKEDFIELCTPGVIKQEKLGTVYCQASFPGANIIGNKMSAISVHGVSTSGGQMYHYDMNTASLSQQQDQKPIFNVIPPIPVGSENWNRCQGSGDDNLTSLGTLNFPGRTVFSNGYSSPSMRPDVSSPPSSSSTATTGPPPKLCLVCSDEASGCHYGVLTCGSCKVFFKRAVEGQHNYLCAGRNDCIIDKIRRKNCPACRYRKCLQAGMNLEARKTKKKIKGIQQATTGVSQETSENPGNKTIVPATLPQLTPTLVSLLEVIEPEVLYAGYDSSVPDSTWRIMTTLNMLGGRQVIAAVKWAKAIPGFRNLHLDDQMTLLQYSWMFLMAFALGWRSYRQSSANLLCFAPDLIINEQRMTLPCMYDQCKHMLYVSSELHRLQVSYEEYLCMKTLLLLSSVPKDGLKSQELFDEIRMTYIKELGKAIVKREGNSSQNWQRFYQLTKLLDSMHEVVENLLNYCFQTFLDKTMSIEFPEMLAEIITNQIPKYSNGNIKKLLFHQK
Lysosomal acid glucosylceramidase (Homo sapiens), sequence (P04062 whole entry, looked up): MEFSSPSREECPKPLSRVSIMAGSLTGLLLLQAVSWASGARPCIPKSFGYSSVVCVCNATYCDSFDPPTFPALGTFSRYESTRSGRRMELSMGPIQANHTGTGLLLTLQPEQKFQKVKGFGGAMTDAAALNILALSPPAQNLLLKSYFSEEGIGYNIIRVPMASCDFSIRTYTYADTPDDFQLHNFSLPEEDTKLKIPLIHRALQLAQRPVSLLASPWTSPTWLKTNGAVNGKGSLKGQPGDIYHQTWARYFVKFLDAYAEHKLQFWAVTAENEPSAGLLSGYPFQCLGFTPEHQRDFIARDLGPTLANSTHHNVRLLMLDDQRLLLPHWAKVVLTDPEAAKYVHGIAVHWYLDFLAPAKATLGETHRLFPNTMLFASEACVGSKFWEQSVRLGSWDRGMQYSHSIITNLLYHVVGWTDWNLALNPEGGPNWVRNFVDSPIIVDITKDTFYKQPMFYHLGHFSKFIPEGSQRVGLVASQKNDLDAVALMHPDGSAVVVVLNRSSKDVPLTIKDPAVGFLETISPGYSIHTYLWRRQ
3',5'-cyclic-AMP phosphodiesterase 4B (Homo sapiens), sequence (Q07343 whole entry, looked up): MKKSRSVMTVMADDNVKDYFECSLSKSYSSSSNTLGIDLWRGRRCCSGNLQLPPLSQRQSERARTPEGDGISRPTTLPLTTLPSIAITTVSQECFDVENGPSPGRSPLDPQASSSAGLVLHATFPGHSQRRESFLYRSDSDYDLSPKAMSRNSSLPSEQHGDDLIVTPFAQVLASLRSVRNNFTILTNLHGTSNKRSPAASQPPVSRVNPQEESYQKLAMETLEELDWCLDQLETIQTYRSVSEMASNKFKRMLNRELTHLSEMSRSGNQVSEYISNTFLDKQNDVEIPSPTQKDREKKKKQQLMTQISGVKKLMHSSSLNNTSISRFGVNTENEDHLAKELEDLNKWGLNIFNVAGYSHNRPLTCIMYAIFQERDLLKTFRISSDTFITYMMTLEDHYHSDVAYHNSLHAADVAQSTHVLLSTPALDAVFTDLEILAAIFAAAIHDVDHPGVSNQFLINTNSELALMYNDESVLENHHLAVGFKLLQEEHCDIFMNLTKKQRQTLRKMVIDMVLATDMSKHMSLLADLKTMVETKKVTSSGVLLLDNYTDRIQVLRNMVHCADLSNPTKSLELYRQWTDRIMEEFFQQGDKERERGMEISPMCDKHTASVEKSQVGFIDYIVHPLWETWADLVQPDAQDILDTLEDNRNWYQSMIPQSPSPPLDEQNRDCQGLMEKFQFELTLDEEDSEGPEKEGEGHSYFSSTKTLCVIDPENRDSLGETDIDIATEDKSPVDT

Take `O=C(c1cccc(F)c1)N1CCC[C@@]2(CCN(c3ccccn3)C2)C1`: the Potency is > 11.4 µM (inactive) in assay [1] and > 46 µM (inactive) in [5]. In addition, the results for the activity change, negative = inhibition in [2], in assay [3] and in [8] were -17% (inactive), -7.81% (inactive) and 6.88% (inactive), respectively. In addition, the activity, negative = inhibition in assay [4] is -6.48% (inactive). Moreover, the Potency entry in assay [6] and in assay [7] was “inactive” in each case. In addition, the max response is 12.7% in assay [8] (setting [13]) and 23.1% in assay [8] (setting [14]). The outcome in assay [9] was inactive.
For `COc1ccc(C(=O)N2CCC[C@@]3(CCN(c4ncccn4)C3)C2)cc1`, the Potency in [1] was > 11.4 µM (inactive); in [5] it was > 46 µM (inactive). Further, the figures for the activity change, negative = inhibition in assay [2], in assay [3] and in assay [8] were -20.4% (inactive), 4.77% (inactive) and 4.06% (inactive), respectively. Besides, the activity, negative = inhibition in assay [4] was 1.38% (inactive). Also, the Potency result in [6] and in [7] was “inactive” throughout. The results for the max response in assay [8] (setting [13]) and in assay [8] (setting [14]) were 3.46% and 12.1%, respectively. Besides, the outcome in assay [9] was inactive.
Take `COc1ccc(C(=O)N2CCC[C@@]3(CCN(CC(C)C)C3)C2)cc1`: the Potency was > 11.4 µM (inactive) in [1], > 46 µM (inactive) in assay [5] and 7.94 µM (active) in [10]. Also, the activity change, negative = inhibition in assay [2] was -12.8% (inactive); in assay [3] it was -2.79% (inactive); in [8] it was 2.82% (inactive). Moreover, the activity, negative = inhibition in assay [4] was -10.6% (inactive). Further, the Potency result in [6], in assay [7] and in assay [11] was “inactive” each time. The figures for the max response in assay [8] (setting [13]) and in assay [8] (setting [14]) were 8.22% and 13.2%, respectively. For the same compound, the result in assay [9] was inactive.
With `COCC(=O)N1CCC2(CCN(Cc3nccs3)CC2)CC1`, the Potency in assay [1] was > 11.4 µM (inactive); in assay [5], > 46 µM (inactive). The activity change, negative = inhibition in assay [2] is 0.0953% (inactive); in [3], -2.93% (inactive); in [8] it was 2.2% (inactive). Besides, the activity, negative = inhibition in assay [4] was 10% (inactive). Besides, the Potency entry in assay [6] and in assay [7] was “inactive” throughout. In addition, the activation in assay [12] is 14.8% (inactive). Moreover, the results for the max response in [8] (setting [13]) and in [8] (setting [14]) were 9.94% and 16.3%, respectively. For the same compound, the outcome in assay [9] was inactive.
On to `COc1ccccc1CN1CC[C@@]2(CCCN(C(=O)c3cnccn3)C2)C1`, for which the Potency in [1] was > 11.4 µM (inactive); in [5], > 46 µM (inactive). Further, the activity change, negative = inhibition in assay [2] was -0.652% (inactive); in assay [3], 0.87% (inactive); in assay [8] it was 3.53% (inactive). Also, the activity, negative = inhibition in assay [4] was 9.03% (inactive). Moreover, the Potency result in assay [6] and in [7] was “inactive” each time. Further, the max response in [8] (setting [13]) came to 12.1%; in assay [8] (setting [14]), 17.4%. In assay [9], the result was inactive.
`COCC(=O)N1CCC2(CC1)CCN(C(=O)NC(C)C)CC2`: the Potency in assay [1] was > 11.4 µM (inactive); in assay [5], > 46 µM (inactive). Also, the activity change, negative = inhibition in assay [2] was -2.26% (inactive); in assay [3] it was 0.244% (inactive); in [8], 0.579% (inactive). Moreover, the activity, negative = inhibition in [4] was 6.66% (inactive). Also, the Potency result in assay [6] and in assay [7] was “inactive” in each case. Moreover, the activation in assay [12] is -5.43% (inactive). Besides, the figures for the max response in assay [8] (setting [13]) and in assay [8] (setting [14]) were 13.2% and 16.2%, respectively. Moreover, the outcome in assay [9] was inactive.
Take `N#Cc1cccc(NC(=O)N2CC3(CCN(C(=O)c4cccc(F)c4)CC3)C2)c1`: the Potency in assay [1] was > 11.4 µM (inactive); in assay [5], > 46 µM (inactive); in [11], 10 µM (active). Besides, the activity change, negative = inhibition is -1.48% (inactive) in assay [2], 8.8% (inactive) in [3] and 4.13% (inactive) in assay [8]. Moreover, in assay [4], the activity, negative = inhibition was -8.78% (inactive). Moreover, the Potency entry in assay [6], in [7] and in assay [10] was “inactive” each time. Also, the max response came to 17% in [8] (setting [13]) and 25.1% in [8] (setting [14]). Further, the result in assay [9] was inactive.

Values taken from PubChem BioAssay (NCATS).
